A selection: hits, their analogues and other compounds. The true share with any hit is near 1.6%.
KCNQ2 enhance = enhances the rat KCNQ2 potassium channel | O88943 | CHO-K1 KCNQ2, FluxOR thallium flux fluorescence; active compounds read high | B-score at 10 µM | hit rate 0.54% among 310,000 | AID 2239;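 active = fluorescence ratio B-score at least 3 SD of library B-scores, with initial fluorescence B-score within 3 of them, cut at about 5.3 in these data; same plate scores as AID 2156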;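 also: B-score of peak minus minimum over baseline fluorescence ratio after K+ and Tl+ stimulus; positive B-score means potentiation of KCNQ2 with more thallium influx and brighter signal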
KCNQ2 inh = KCNQ2 (rat) channel inhibition; O88943; CHO-K1 KCNQ2, FluxOR thallium flux, 20 min; active compounds read low; B-score at 10 µM; hit rate 1.1% among 310,000; AID 2156;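 active = fluorescence ratio B-score at most minus 3 library SDs, with starting brightness B-score within 2 library SDs, cut at about -5.5 in these data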
Kir21 confirm = confirmation of mouse Kir2.1 potassium channel inhibitors; Tl flux remaining, % of negative control (active compounds read low), % at 10 µM; hit rate 41% among 2,300; Kir2.1-expressing cells, FluxOR thallium flux fluorescence; active compounds read low; AID 2032; shares compounds with KCNQ2 enhance;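 active = Primary-screen hit whose thallium flux fell at least 3 control SD below untreated wells in both duplicates, with normal baseline fluorescence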
Target sequence (P35561 whole entry, looked up): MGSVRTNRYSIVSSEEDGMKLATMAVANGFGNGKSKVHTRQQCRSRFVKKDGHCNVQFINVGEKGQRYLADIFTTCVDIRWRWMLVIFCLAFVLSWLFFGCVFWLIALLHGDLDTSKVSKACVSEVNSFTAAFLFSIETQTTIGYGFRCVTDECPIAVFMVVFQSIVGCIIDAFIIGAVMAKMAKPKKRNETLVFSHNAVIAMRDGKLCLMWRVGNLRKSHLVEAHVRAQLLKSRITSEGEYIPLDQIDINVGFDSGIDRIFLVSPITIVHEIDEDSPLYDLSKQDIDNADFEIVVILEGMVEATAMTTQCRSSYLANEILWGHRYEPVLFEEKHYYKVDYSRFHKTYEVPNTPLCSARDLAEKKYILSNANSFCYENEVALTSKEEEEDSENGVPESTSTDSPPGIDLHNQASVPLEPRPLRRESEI
HEK293 Tl flux = alters thallium flux in parental HEK293 cells, Kir2.1 counter-screen; AID 2105; FluxOR thallium flux fluorescence; 0% = unstimulated blank wells; FluxOR signal as % of negative control (100 = no effect), % at 10 µM; hit rate 19% among 2,300; shares compounds with KCNQ2 enhance;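 active = dye signal at least 3 control SD above or below untreated wells in both duplicates, raw fluorescence within 3, either direction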;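 also: percent is based on the flux ratio of peak minus minimum fluorescence over baseline F0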
CHO-K1 ctr = alters thallium flux in parental CHO-K1 cells, KCNQ2 counter-screen; shares compounds with KCNQ2 enhance; FluxOR thallium flux fluorescence; zero = vehicle mean+3SD, 100% = vehicle-minus-blank window; activity increase over 3SD of controls, % at 10 µM; hit rate 43% among 1,200;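 active = signal rise of at least 3 SD above the untreated control mean, in both duplicate wells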;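 also: counter screen of KCNQ2 potentiator hits so any rise reflects channel-independent effects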
KCNQ1 sel pot = tests whether KCNQ2 potentiators also act on human KCNQ1. hit rate 28% among 1,200. shares compounds with KCNQ2 enhance. AID 2283. activation over 3SD threshold, % at 10 µM. CHO KCNQ1 stable, FluxOR thallium flux fluorescence; beyond 3SD, as % of vehicle-control signal;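 active = fluorescence ratio rise of at least 3 SD of vehicle wells above their mean, in both replicate wells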
KCNQ2 pot confirm = rat KCNQ2 channel potentiator confirmation. shares compounds with KCNQ2 enhance. CHO-KCNQ2 cells, FluxOR thallium flux fluorescence. potentiation, less the hit threshold, % at 10 µM. hit rate 68% among 1,200. AID 2287;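 active = fluorescence ratio rising 3 SD or more over the vehicle control mean in both replicates, plus primary screen hit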;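 also: peak minus minimum thallium fluorescence divided by baseline after K/Tl stimulus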
Kir2-1 sel = selectivity of KCNQ2 potentiators: effect on mouse Kir2.1. hit rate 2% among 1,200. shares compounds with KCNQ2 enhance. HEK293 Kir2.1, FluxOR thallium flux fluorescence. activity over 3SD threshold, % at 10 µM;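 active = fluorescence ratio rise of at least 3 SD above the vehicle-control mean, seen in both replicates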
KCNQ2 W236L pot = rat KCNQ2 W236L mutant potentiation by KCNQ2 potentiators. hit rate 10% among 940. shares compounds with KCNQ2 enhance. CHO KCNQ2-W236L, automated patch clamp current. current increase over 3SD of negative controls (%), active compounds read high, % at 25 µM. AID 2558;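 active = current increase at least 3 SD of the untreated controls above them in both duplicate recordings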
Large screens that a line does not name were inactive (follow-up assays come after a bar, where shown).

C#CCONC(=O)c1cc(OCC(F)(F)F)ccc1OCC(F)(F)F	none
COc1ccccc1CNC(=O)[C@H](C)NC(=O)C1CCN(C(=O)[C@@H](N)C(C)C)CC1	none (no result: KCNQ2 enhance)
C=CCC(=O)NC1CC(C)(C)Cc2c1cnn2-c1ccccc1C (stereo not given)	none (no result: KCNQ2 enhance)
CN1CCN(c2nc(-c3ccccc3)c3cc(Cl)ccc3n2)CC1	none (no result: KCNQ2 enhance) | Kir21 confirm 60.5% | HEK293 Tl flux inactive
C=CCN(C(=O)c1ccccn1)C(C(=O)NCc1ccccc1)c1ccccc1F (stereo not given)	none (no result: KCNQ2 enhance)
COc1ccccc1NC(=O)CN(Cc1ccco1)C(=O)c1ccc(=O)[nH]c1	none (no result: KCNQ2 enhance)
COc1cccc(/C=N/n2c(SC)nnc2-c2ccccc2)c1O	KCNQ2 enhance 5.33 | Kir21 confirm inactive | HEK293 Tl flux inactive | CHO-K1 ctr inactive | KCNQ1 sel pot inactive | KCNQ2 pot confirm inactive | Kir2-1 sel inactive
CCOC(=O)c1c(NC(=O)COC(=O)c2cc(OC)c(OC)cc2[N+](=O)[O-])sc(C)c1C	none (no result: KCNQ2 enhance)
CC(=O)C(Cc1ccccc1)NC(=O)CCl (stereo not given)	none (no result: KCNQ2 enhance)
CC(C)CN(C(=O)c1cccc(S(=O)(=O)N2CCN(c3ccc(F)cc3)CC2)c1)C1CCS(=O)(=O)C1 (stereo not given)	none (no result: KCNQ2 enhance)
Cc1ccc(S(=O)(=O)c2c(C)nn(C(C)(C)C)c2OC(=O)C2CCCC2)cc1	none (no result: KCNQ2 enhance)
O=C(NNc1c(Cl)cc(Cl)cc1Cl)C1CCC1	none
Cc1ccc(NC(=O)CC2(CC(=O)O)CCCC2)c(C)c1	none
O=C(Nc1ccccc1)c1cccc(N2C(=O)C3C4CC(C(Br)C4Br)C3C2=O)c1 (stereo not given)	none (no result: KCNQ2 enhance)
Cc1cc(C)c(OCCCCN(C)Cc2ccccc2)c(C)c1	none (no result: KCNQ2 enhance) | Kir21 confirm 21.5% | HEK293 Tl flux inactive
Cc1cc(Cl)cc(Br)c1OCCCNCC(C)O (stereo not given)	none | Kir21 confirm 27.0% | HEK293 Tl flux inactive
Clc1ccc(COn2c(-c3ccc(Cl)cc3)nc3ccccc32)cc1	none (no result: KCNQ2 enhance)
Cc1ccc(C)c(S(=O)(=O)Nc2ccc(O)cc2)c1	none
O=C(c1cc(-c2ccccc2)nc2ccccc12)N1CCCc2ccccc21	none (no result: KCNQ2 enhance)
CCC(=O)NC(=S)Nc1ccc(NC(=O)COc2ccc(Cl)c(C)c2)cc1	none
O=C(Cc1cccc(C(F)(F)F)c1)Nc1ccccc1N1CCCC1	KCNQ2 enhance 11.2 | Kir21 confirm inactive | HEK293 Tl flux inactive | CHO-K1 ctr inactive | KCNQ1 sel pot inactive | KCNQ2 pot confirm 59.9 | Kir2-1 sel inactive | KCNQ2 W236L pot inactive
CCOC(=O)c1c(CSC(=N)N)n(-c2ccc(C)cc2)c2cc(Br)c(OC(C)=O)cc12	none (no result: KCNQ2 enhance) | Kir21 confirm 58.5% | HEK293 Tl flux inactive
Cc1cccc(NC(=O)c2nc[nH]c2C(=O)N[C@@H](Cc2ccccc2)C(=O)OCc2ccccc2)c1	none (no result: KCNQ2 enhance)
CCCc1nc2sc3c(c2c(=O)n1N)CCC3	none (no result: KCNQ2 enhance)
Cc1ccc(O)c(CNCCNCc2cc(C)ccc2O)c1	none (no result: KCNQ2 enhance) | Kir21 confirm 38% | HEK293 Tl flux inactive
Cc1ccc(NC(=O)c2cc(S(=O)(=O)N(C)C)ccc2N2CCCC2)cc1F	none (no result: KCNQ2 enhance)
c1ccc(-c2ccccc2OCCCCN2CCCCCC2)cc1	none (no result: KCNQ2 enhance) | Kir21 confirm 38% | HEK293 Tl flux inactive
COc1ccccc1CNCC(c1ccccc1)c1ccccc1	none (no result: KCNQ2 enhance) | Kir21 confirm 48% | HEK293 Tl flux inactive
CCCCC(CC)CNC(=O)C(=O)c1ccccc1NC(C)=O (stereo not given)	none
COc1ccc(Br)cc1C(=O)Nc1ccccc1N1CCCC1	none (no result: KCNQ2 enhance)
O=c1c2ccccc2nc(-c2cccc(Cl)c2)n1O	KCNQ2 enhance 8.7 | Kir21 confirm inactive | HEK293 Tl flux inactive | CHO-K1 ctr 74 | KCNQ1 sel pot inactive | KCNQ2 pot confirm 46 | Kir2-1 sel inactive | KCNQ2 W236L pot inactive
Cc1ccc(N(Cc2ccccc2)C(=O)c2cccc(S(=O)(=O)N3CC(C)OC(C)C3)c2)cc1 (stereo not given)	none
COc1ccc(S(=O)(=O)N2CCOCC2)cc1NC(=O)CSc1nnc(C2CC2)n1N	none (no result: KCNQ2 enhance)
COC(=O)c1ccc(CNCC(O)COc2ccc(-c3ccccc3)cc2)cc1 (stereo not given)	none (no result: KCNQ2 enhance)
COc1ccc(CNCC(O)COc2ccc(C(C)(C)c3ccccc3)cc2)cc1 (stereo not given)	none (no result: KCNQ2 enhance) | Kir21 confirm 41% | HEK293 Tl flux 65%
c1cc2cc(-c3c(-c4ccc5c(c4)OCO5)noc3-c3ccsc3)ccc2[nH]1	none (no result: KCNQ2 enhance)
O=S(=O)(NCc1csc(-c2cccs2)n1)c1cccs1	none (no result: KCNQ2 enhance)
NC(=O)CC(NC(=O)Cc1ccc(Br)cc1)c1ccc(N2CCc3ccccc3C2)c([N+](=O)[O-])c1 (stereo not given)	none
CC(C)N(CCc1ccncc1)C(=S)Nc1ccc(F)c(Cl)c1	none (no result: KCNQ2 enhance)
CC(=O)OCC1(C)CN(c2ccccc2)N(C(=O)c2ccc(F)cc2)C1=O (stereo not given)	none (no result: KCNQ2 enhance)
CC(C)(C)c1ccc(/C=C2/SC(N3CCCC3)=NC2=O)cc1	KCNQ2 enhance 6.9 | Kir21 confirm inactive | HEK293 Tl flux inactive | CHO-K1 ctr 4.3 | KCNQ1 sel pot inactive | KCNQ2 pot confirm 12 | Kir2-1 sel inactive | KCNQ2 W236L pot 0.6%
O=C(O)c1cc(NC(=O)c2ccc(Cl)c([N+](=O)[O-])c2)cc(C(=O)O)c1	none
Cc1ccc(S(=O)(=O)C2(C(=O)N3CCN(c4ccccc4F)CC3)CC2)cc1	none (no result: KCNQ2 enhance)
Cc1ccc(S(=O)(=O)N2CCCC2CNC(=O)c2ccc(F)c(F)c2)cc1 (stereo not given)	none (no result: KCNQ2 enhance)
CO/N=C(/CS(=O)c1ccc(Br)cc1)c1ccc(OC)cc1 (stereo not given)	none (no result: KCNQ2 enhance) | Kir21 confirm 50% | HEK293 Tl flux inactive
COc1ccc2cc(CN(Cc3ccco3)Cc3nnnn3C3CCCCC3)c(=O)[nH]c2c1	none
COc1cc(/C=C2\SC(=S)NC2=O)ccc1OS(=O)(=O)c1ccccc1	KCNQ2 enhance 41 | Kir21 confirm inactive | HEK293 Tl flux inactive | CHO-K1 ctr inactive | KCNQ1 sel pot inactive | KCNQ2 pot confirm 91 | Kir2-1 sel inactive | KCNQ2 W236L pot inactive

Source: PubChem BioAssay (Johns Hopkins Ion Channel Center)
